Experimental data published in the supplement of paper PMC8728848.
Many of the other results were omitted from the sample, so the strongest signals are more common in it than they were.

How the values were obtained:
Experiment in all cases: glycan array binding signal (z-score within array); higher = stronger binding
[1] = test system: Neu5Ac(a2-6)Gal(b1-4)GlcNAc(b1-3)Gal(b1-4)[Fuc(a1-3)]GlcNAc(b1-3)Gal(b1-4)[Fuc(a1-3)]GlcNAc; conditions: glycan notation: IUPAC condensed, linker removed
Procedure, shortened: (§1)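 Glycan array data were curated from 3228 arrays in the Consortium for Functional Glycomics database and kept only where the protein sequence was available. Glycan names were converted to IUPAC-condensed notation, and columns mapping to the same glycan were averaged. The binding signal is a within-array Z-score, averaged across arrays of the same protein sequence at different concentrations or buffers and across linkers. Negative Z-scores can be read as non-binding.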

[2] = test system: Neu5Ac(a2-6)Gal(b1-4)GlcNAc; conditions: glycan notation: IUPAC condensed, linker removed
Procedure, shortened: as §1

[3] = test system: Neu5Ac(a2-8)Neu5Ac(a2-3)Gal(b1-3)GalNAc(b1-4)[Neu5Ac(a2-3)]Gal(b1-4)Glc; conditions: glycan notation: IUPAC condensed, linker removed; mutation: R125K
Procedure, shortened: as §1

[4] = test system: Neu5Ac(a2-8)Neu5Ac(a2-3)Gal(b1-4)GlcNAc; conditions: glycan notation: IUPAC condensed, linker removed; mutation: R125K
Procedure, shortened: as §1

[5] = test system: Neu5Ac(a2-6)Gal(b1-4)GlcNAc(b1-3)Gal(b1-3)GlcNAc; conditions: glycan notation: IUPAC condensed, linker removed
Procedure, shortened: as §1

[6] = test system: Neu5Ac(a2-6)GalNAc; conditions: glycan notation: IUPAC condensed, linker removed
Procedure, shortened: as §1

[7] = test system: Neu5Ac(a2-6)Gal(b1-4)GlcNAc(b1-2)[Neu5Ac(a2-6)Gal(b1-4)GlcNAc(b1-4)]Man(a1-3)[GlcNAc(b1-4)][Neu5Ac(a2-6)Gal(b1-4)GlcNAc(b1-4)Man(a1-6)]Man(b1-4)GlcNAc(b1-4)GlcNAc; conditions: glycan notation: IUPAC condensed, linker removed
Procedure, shortened: as §1

[8] = test system: Neu5Ac(a2-6)Gal(b1-4)GlcNAc(b1-3)Gal(b1-4)GlcNAc(b1-3)Gal(b1-4)GlcNAc(b1-2)Man(a1-3)[Neu5Ac(a2-6)Gal(b1-4)GlcNAc(b1-3)Gal(b1-4)GlcNAc(b1-3)Gal(b1-4)GlcNAc(b1-2)Man(a1-6)]GalNAc; conditions: glycan notation: IUPAC condensed, linker removed
Procedure, shortened: as §1

[9] = test system: Neu5Ac(a2-6)Gal(b1-4)GlcNAc(b1-3)Gal(b1-4)GlcNAc(b1-3)[Neu5Ac(a2-6)Gal(b1-4)GlcNAc(b1-3)Gal(b1-4)GlcNAc(b1-6)]GalNAc; conditions: glycan notation: IUPAC condensed, linker removed
Procedure, shortened: as §1

[10] = test system: Neu5Ac(a2-6)GalNAc(b1-4)GlcNAc6S; conditions: glycan notation: IUPAC condensed, linker removed
Procedure, shortened: as §1

[11] = test system: Neu5Ac(a2-6)Gal(b1-4)GlcNAc(b1-6)[Gal(b1-3)]GalNAc; conditions: glycan notation: IUPAC condensed, linker removed
Procedure, shortened: as §1

[12] = test system: Neu5Ac(a2-6)Gal(b1-4)GlcNAc6S; conditions: glycan notation: IUPAC condensed, linker removed
Procedure, shortened: as §1

[13] = test system: Neu5Ac(a2-8)Neu5Ac(a2-3)[GalNAc(b1-4)]Gal(b1-4)Glc; conditions: glycan notation: IUPAC condensed, linker removed
Procedure, shortened: as §1

[14] = test system: Neu5Ac(a2-6)Gal; conditions: glycan notation: IUPAC condensed, linker removed
Procedure, shortened: as §1

[15] = test system: Neu5Ac(a2-6)GlcNAc(b1-4)GlcNAc; conditions: glycan notation: IUPAC condensed, linker removed
Procedure, shortened: as §1

[16] = test system: Neu5Ac(a2-8)Neu5Ac(a2-8)Neu5Ac(a2-3)Gal(b1-4)Glc; conditions: glycan notation: IUPAC condensed, linker removed
Procedure, shortened: as §1

[17] = test system: Neu5Ac(a2-6)Gal(b1-4)GlcNAc(b1-3)Gal(b1-4)GlcNAc; conditions: glycan notation: IUPAC condensed, linker removed
Procedure, shortened: as §1

[18] = test system: Neu5Ac(a2-6)Gal(b1-4)Glc; conditions: glycan notation: IUPAC condensed, linker removed
Procedure, shortened: as §1

[19] = test system: Neu5Ac(a2-8)Neu5Ac(a2-3)Gal(b1-4)Glc; conditions: glycan notation: IUPAC condensed, linker removed
Procedure, shortened: as §1

[20] = test system: Neu5Ac(a2-8)Neu5Ac(a2-8)Neu5Ac(a2-3)[GalNAc(b1-4)]Gal(b1-4)Glc; conditions: glycan notation: IUPAC condensed, linker removed
Procedure, shortened: as §1

CHI3L1 (Homo sapiens), P36222, sequence (P36222 whole entry): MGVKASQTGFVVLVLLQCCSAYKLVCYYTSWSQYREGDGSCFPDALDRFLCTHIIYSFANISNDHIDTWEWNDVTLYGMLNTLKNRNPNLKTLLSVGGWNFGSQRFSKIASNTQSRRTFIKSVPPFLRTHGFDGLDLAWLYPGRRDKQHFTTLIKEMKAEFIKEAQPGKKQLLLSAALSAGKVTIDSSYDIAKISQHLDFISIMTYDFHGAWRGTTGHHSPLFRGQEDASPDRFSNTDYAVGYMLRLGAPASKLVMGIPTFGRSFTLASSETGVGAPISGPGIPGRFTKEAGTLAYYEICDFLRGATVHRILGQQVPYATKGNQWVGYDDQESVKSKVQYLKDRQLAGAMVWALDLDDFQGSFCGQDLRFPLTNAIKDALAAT
PILRb (Mus musculus), Q2YSF2, sequence (Q2YSF2 entry or part of it): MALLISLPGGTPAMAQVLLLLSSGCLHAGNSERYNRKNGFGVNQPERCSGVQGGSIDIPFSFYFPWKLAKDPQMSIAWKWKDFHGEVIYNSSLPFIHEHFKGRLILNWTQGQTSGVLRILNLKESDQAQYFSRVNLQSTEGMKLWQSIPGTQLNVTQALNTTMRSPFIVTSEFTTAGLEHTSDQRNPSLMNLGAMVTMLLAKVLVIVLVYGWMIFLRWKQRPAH
Regenerating Gene IV (Homo sapiens), Q9BYZ8, sequence (Q9BYZ8 whole entry, looked up): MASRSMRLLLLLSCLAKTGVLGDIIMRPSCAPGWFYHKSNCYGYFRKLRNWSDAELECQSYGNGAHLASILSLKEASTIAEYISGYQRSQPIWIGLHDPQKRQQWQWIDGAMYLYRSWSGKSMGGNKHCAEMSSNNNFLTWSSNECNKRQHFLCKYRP
Avaren (Actinomycete K97), sequence (chain, as listed by the source): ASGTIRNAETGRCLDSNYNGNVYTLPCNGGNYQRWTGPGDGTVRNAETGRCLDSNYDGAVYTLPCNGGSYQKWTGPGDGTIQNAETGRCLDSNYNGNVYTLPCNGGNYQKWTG
Neurocan (Homo sapiens), O14594, sequence (O14594 other isoform, or with tags, fused parts or gaps): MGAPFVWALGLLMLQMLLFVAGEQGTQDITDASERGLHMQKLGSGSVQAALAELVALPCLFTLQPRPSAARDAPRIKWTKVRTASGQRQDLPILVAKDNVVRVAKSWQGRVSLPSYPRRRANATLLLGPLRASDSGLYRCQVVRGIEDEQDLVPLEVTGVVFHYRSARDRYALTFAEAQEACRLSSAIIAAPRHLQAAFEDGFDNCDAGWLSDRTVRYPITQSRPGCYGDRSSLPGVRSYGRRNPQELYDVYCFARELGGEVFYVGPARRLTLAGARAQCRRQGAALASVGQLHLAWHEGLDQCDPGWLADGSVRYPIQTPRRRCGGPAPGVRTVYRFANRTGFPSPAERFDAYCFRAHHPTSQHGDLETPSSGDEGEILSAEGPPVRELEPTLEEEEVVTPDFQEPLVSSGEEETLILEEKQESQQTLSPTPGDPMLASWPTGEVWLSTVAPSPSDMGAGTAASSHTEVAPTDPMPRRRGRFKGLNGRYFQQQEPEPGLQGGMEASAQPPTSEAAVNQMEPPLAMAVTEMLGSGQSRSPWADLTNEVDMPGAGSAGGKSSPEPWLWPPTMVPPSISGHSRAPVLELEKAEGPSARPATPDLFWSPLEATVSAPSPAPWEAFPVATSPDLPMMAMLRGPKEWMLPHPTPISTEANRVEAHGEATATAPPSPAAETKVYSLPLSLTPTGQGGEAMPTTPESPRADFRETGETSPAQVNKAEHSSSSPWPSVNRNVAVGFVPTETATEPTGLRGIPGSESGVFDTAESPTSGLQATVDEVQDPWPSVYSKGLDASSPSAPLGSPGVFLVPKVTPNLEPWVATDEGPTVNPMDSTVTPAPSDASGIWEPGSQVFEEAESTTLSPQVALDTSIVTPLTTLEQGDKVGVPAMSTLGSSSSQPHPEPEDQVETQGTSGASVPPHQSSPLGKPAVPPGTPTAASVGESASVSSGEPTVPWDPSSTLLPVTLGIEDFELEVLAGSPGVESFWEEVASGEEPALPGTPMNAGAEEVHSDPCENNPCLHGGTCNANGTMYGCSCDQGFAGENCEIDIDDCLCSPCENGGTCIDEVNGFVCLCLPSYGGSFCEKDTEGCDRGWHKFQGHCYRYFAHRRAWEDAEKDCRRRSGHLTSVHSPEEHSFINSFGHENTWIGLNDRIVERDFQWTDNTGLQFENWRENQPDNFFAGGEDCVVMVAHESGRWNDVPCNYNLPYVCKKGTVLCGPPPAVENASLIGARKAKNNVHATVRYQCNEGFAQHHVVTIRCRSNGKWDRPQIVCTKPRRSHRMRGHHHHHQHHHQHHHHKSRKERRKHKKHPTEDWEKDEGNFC
C3b (Homo sapiens), P01024, sequence (P01024 23-667): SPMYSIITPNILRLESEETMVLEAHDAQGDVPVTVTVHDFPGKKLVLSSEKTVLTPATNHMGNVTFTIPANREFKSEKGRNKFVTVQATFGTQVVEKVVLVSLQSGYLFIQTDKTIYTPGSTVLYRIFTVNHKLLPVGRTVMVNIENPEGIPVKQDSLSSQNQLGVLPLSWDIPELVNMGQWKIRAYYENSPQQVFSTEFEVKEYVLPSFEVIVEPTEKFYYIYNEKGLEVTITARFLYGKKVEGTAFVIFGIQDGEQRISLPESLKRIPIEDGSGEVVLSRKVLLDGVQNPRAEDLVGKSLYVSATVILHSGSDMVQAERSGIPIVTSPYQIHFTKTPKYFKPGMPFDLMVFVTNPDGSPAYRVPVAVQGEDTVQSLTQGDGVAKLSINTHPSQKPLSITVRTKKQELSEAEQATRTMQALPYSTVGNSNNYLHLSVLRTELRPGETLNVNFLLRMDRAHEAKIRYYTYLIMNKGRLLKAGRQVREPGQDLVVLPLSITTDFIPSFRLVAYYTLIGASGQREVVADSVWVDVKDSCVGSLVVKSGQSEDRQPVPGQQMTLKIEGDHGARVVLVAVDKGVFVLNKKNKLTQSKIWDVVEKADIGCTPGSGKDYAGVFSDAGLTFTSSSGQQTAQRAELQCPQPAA
PILRa (Mus musculus), Q2YSF3, sequence (Q2YSF3 entry or part of it): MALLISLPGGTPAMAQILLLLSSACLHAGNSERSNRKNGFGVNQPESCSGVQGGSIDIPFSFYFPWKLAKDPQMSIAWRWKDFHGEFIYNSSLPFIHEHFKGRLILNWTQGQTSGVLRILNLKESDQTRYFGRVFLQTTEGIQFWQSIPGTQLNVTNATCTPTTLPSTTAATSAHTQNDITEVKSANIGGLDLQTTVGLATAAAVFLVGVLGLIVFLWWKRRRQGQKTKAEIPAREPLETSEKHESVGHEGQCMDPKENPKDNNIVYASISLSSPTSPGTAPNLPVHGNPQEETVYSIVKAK
SRLC (Mus musculus), Q8VIF6, sequence (Q8VIF6 other isoform, or with tags, fused parts or gaps): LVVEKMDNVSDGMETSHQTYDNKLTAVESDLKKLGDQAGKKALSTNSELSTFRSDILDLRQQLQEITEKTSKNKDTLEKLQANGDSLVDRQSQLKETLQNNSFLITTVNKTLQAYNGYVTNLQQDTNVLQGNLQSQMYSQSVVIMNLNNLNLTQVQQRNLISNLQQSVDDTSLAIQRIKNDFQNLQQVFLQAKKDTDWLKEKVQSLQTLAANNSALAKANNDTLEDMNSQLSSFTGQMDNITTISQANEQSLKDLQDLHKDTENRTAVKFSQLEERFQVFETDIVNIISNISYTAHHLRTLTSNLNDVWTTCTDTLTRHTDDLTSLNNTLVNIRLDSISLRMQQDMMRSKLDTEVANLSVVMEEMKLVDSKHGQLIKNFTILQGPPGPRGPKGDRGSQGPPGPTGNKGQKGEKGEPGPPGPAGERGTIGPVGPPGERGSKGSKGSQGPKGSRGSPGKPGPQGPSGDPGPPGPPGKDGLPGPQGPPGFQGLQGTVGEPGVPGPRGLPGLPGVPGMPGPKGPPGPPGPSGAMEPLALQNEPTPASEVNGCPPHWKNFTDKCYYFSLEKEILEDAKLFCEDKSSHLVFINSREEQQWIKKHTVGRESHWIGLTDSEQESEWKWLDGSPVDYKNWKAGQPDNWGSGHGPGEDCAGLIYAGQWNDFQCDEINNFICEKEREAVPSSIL
Aggrecan (Rattus norvegicus), NP_071526, sequence (chain, as listed by the source): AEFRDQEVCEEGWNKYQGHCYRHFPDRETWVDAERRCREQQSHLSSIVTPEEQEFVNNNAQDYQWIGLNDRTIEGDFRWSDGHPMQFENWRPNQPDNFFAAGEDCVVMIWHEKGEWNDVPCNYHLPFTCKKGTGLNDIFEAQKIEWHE

Siglec-8 (Homo sapiens), Q9NYZ4
glycan array binding signal (z-score) [1]: 0.008 | glycan array binding signal (z-score) ([2]; mutation: R125K): -0.306 | glycan array binding signal (z-score) [3]: -0.164 | glycan array binding signal (z-score) [4]: -0.473

Neurocan (Homo sapiens), O14594
glycan array binding signal (z-score) [5]: 0.267 | glycan array binding signal (z-score) [1]: -1.44 | glycan array binding signal (z-score) [6]: 0.364

MpAFP RI GFP (Marinomonas primoryensis)
glycan array binding signal (z-score) [7]: 0.092 | glycan array binding signal (z-score) [8]: 3.43 | glycan array binding signal (z-score) [9]: 1.36 | glycan array binding signal (z-score) [10]: -0.16

Avaren (Actinomycete K97)
glycan array binding signal (z-score) [11]: -0.134 | glycan array binding signal (z-score) [12]: -0.14 | glycan array binding signal (z-score) [13]: -0.117

PILRa (Mus musculus), Q2YSF3
glycan array binding signal (z-score) [12]: 1.51 | glycan array binding signal (z-score) [14]: 2.04

PILRb (Mus musculus), Q2YSF2
glycan array binding signal (z-score) [2]: -0.349 | glycan array binding signal (z-score) [15]: -0.085 | glycan array binding signal (z-score) [16]: -0.167

Aggrecan (Rattus norvegicus), NP_071526
glycan array binding signal (z-score) [17]: -0.113

HARE (Homo sapiens), Q8WWQ8
glycan array binding signal (z-score) [17]: -0.057 | glycan array binding signal (z-score) [14]: -0.26

CHI3L1 (Homo sapiens), P36222
glycan array binding signal (z-score) [17]: -0.105 | glycan array binding signal (z-score) [12]: -0.139 | glycan array binding signal (z-score) [10]: -0.113 | glycan array binding signal (z-score) [16]: -0.11

C3b (Homo sapiens), P01024
glycan array binding signal (z-score) [12]: 0.107 | glycan array binding signal (z-score) [18]: -0.687

Regenerating Gene IV (Homo sapiens), Q9BYZ8
glycan array binding signal (z-score) [2]: -0.335 | glycan array binding signal (z-score) [14]: 0.693 | glycan array binding signal (z-score) [19]: 0.532 | glycan array binding signal (z-score) [20]: -0.332

SRLC (Mus musculus), Q8VIF6
glycan array binding signal (z-score) [19]: -0.188
